Pf growth 48h – Primary qHTS for delayed death inhibitors of the malarial parasite plastid, 48 hour incubation; 310,000 tested, 5.9% active; P. falciparum luciferase growth in erythrocytes, 48 h; Potency, µM (top dose mostly 28.7 µM), without a hit: top-dose activity change, negative = inhibition, hits mostly inhibitors; AID 504832, 2011; further: on the % scale 0 is the no-effect control and ±100 the full control effect
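Compounds are pin-transferred into medium, infected erythrocytes (2% hematocrit, 0.1% parasitemia final) are added, and plates sit one parasite generation at 37 C in 5% CO2. Detection reagent is then added and luminescence measured.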
NS1 inh – qHTS Assay for Inhibitors of Influenza NS1 Protein Function; Potency, µM (doses to about 46.1 µM), without a hit: top-dose activity, positive = more growth; 270,000 tested, 0.4% active; AID 2326, 2010; calls by dose curve; further: actives are rising curves; nearly all actives have a fitted effect of over 50% in size
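Recovery from NS1-induced slow growth read by OD600 in budding yeast switched to galactose assay medium (pH 6.0, -URA) at 1:100 dilution. Compound 23 nl per well; the matching strain lacking NS1 serves as control.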
AMA1 RON2 block – qHTS for Inhibitors of AMA1-RON; Towards Development of Antimalarial Drug Lead: Primary Screen | 360,000 tested, 0.2% active | Plasmodium falciparum AMA1 (3D7) - RON2 peptide interaction | AID 720542, 2013 | Potency, µM (doses to about 58.2 µM), for inactives: top-dose activity change, negative = inhibition, most hits filed as inhibitors | AlphaScreen AMA1-biotinylated RON2 peptide binding;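 further: 0% = vehicle wells and -100% = peptide control; nearly all actives have a fitted effect of over 45% in size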
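AMA1 (3D7) with his tag at 25 nM final met compounds first, then biotinylated RON2 peptide at 25 nM; detection used donor plus acceptor beads, 10 µg/mL apiece, read by AlphaScreen after 30 min at room temperature.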
Sm TGR block – qHTS Assay for the Inhibitors of Schistosoma Mansoni Peroxiredoxins. purified TGR, DTNB reduction, TNB absorbance 405 nm. Potency, µM (top dose mostly 114 µM), for the others: at the top dose activity change, negative = inhibition, usual class: inhibitors. 360,000 tested, 3% active; further: on the % scale 0 is the no-effect control and ±100 the full control effect; nearly all actives have a fitted effect of over 60% in size
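First, TGR (20 nM dispensed) and NADPH were mixed with compound. Second, a 15 min room-temperature incubation followed. Third, further NADPH and then DTNB were added to start the reaction. Finally, TNB absorbance was monitored kinetically.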
Pf growth 96h – Primary qHTS for delayed death inhibitors of the malarial parasite plastid, 96 hour incubation; P. falciparum luciferase reporter growth, 96 h; Potency, µM (titrated, usually from 28.7 µM), for the others: at the highest dose activity change, negative = inhibition, actives largely listed as inhibitors; 320,000 tested, 6.9% active; further: on the % scale 0 is the no-effect control and ±100 the full control effect
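Cell-based qHTS: luciferase-tagged P. falciparum in erythrocytes (2% hematocrit, 0.05% parasitemia final) incubated with compounds for 96 hours, 37 C, 5% CO2; luciferase detection reagent then added and luminescence measured.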
Starred values were filed as active, the others as inactive; i = inactive; ? = inconclusive; . = no result given; [ ] = dose if it differs, or a comment. Most compounds without a hit are left out; they make up all but 11% or so of the library. Unless noted, the call rests on the fitted dose curve; in most records, active means well fitted curve in the direction sought with a large enough effect; inconclusive means small, poorly fitted or top-dose-only effect, or another doubt; inactive means no such curve, though single readings can be large; an effect the other way counts as inactive or inconclusive. Potency means the concentration at half of the fitted maximal effect.

SMILES	Pf growth 48h	NS1 inh	AMA1 RON2 block	Sm TGR block	Pf growth 96h
COc1cccc(Nc2nc3cc(OC)ccc3cc2C#N)c1	-1%	4%	17%	11%	5.2µM*
C[N+]1(CCC(=O)c2ccccc2)CCCCC1	?	4%	15%	0%	?
COc1cc(C(=O)NC2CCCNC2)cc(OC)c1OC (stereo not given)	.	.	.	35µM*	.
CCOC(=O)c1nnn(CC(=O)N2N=C(c3cc(C)ccc3C)CC2c2ccc(OC)cc2)c1C(=O)OCC (stereo not given)	15µM*	15%	-4%	12%	9.3µM*
CCCNCC(=O)Nc1sc2c(c1C(=O)Nc1c(C)n(C)n(-c3ccccc3)c1=O)CCCC2	.	.	135%	.	.
COc1ccccc1N1CCN(/N=C/c2ccc([N+](=O)[O-])cc2)CC1	34%	19%	-11%	13%	10µM*
CCOC(=O)[C@H]1[C@H]2COc3ccc(Br)cc3[C@@H]2N2C(=O)c3ccc(F)cc3NC(=O)[C@@]12C	?	.	0%	-9%	?
COc1ccc(/C=C/C(=O)c2cc(Cl)cc(Cl)c2O)c(OC)c1	-18%	1%	-12%	-28%	13%
CN(Cc1ccccc1)c1ccc(-c2nc(-c3ccco3)no2)cc1[N+](=O)[O-]	.	.	.	11%	.
COc1ccc(-c2cc(C(=O)N3CCN(c4ncccn4)CC3)c3ccccc3n2)cc1	29%	.	2%	13%	-24%
Cc1cccc(N(CC(=O)NC2CCCC2)C(=O)c2csnn2)c1C	8%	-1%	-6%	-1%	36%
C[C@@H]1CN([C@@H](C)CO)S(=O)(=O)c2ccc(Br)cc2O[C@@H]1CN(C)C(=O)c1ccncc1	.	.	14%	.	.
O=[N+]([O-])c1ccc(-c2c(-c3ccccc3)ncc3cc(F)ccc23)cc1	2.6µM*	.	-26%	-32%	5.2µM*
CCC1=NN(C(=O)COc2ccccc2)C(O)(c2ccncc2)C1 (stereo not given)	1%	3%	56%	7%	-4%
COc1ccc(CN2C(=O)C(C)Oc3ccccc32)cc1 (stereo not given)	-7%	2%	17%	-9%	?
Cn1ncc2c(Nc3ccccc3Cl)nc(Nc3ccccc3Cl)nc21	7.4µM*	-2%	-13%	-13%	?
COC(=O)[C@@]1(Cc2ccc(F)cc2)[C@H]2c3cc(C(=O)N(C)C)n(Cc4ccccc4)c3C[C@H]2CN1C(=O)c1ccccc1	2.9µM*	13%	-1%	-24%	3.3µM*
N#Cc1c(NC2CCCCC2)nc(-c2ccco2)c2c1CCCC2	.	9%	-3%	35µM*	?
O=C(O)C1C2C=CC(O2)C1C(=O)Nc1cccc(C(F)(F)F)c1 (stereo not given)	-10%	-1%	-6%	100µM*	10µM*
O=C(NCCC1=CCCCC1)c1cc(-c2ccncc2)nc2ccccc12	?	.	-22%	0%	112%
Cc1nn2c(COc3ccc(NC(=O)c4ccccc4Cl)cc3)nnc2c2ccccc12	12µM*	?	-6%[11.6 µM]	-14%	4.1µM*
Cc1ccc(C(=O)N2CC(C)SC2=Nc2cccc(S(=O)(=O)N(C)C)c2)cc1 (stereo not given)	-20%	0%	-4%	-25%	?
COc1cccc(Cn2ccn(-c3ccc(F)cc3)c(=O)c2=O)c1	.	.	.	-6%	.
COC(=O)c1[nH]c2ccc(Br)cc2c1NC(=O)CN1CCN(C2CCCCC2)CC1	?	-6%	-4%	-19%	2.6µM*
Cc1oc(-c2ccc(Cl)cc2)nc1CSCC(=O)NC1CCN(Cc2ccccc2)CC1	24%	-5%	-3%	0%	15µM*
SMILES	Pf growth 48h	NS1 inh	AMA1 RON2 block	Sm TGR block	Pf growth 96h
CC(C)(C)c1nnc2sc(SCC(=O)N3CCCCC3)nn2c1=O	.	.	-7%	.	.
CCN(CC)c1ccc(NC2=C(Cl)C(=O)c3ccccc3C2=O)cc1	40%	-13%	6.3µM*	2.2µM*	2.9µM*
COC(=O)C1=C(C)NC(=O)CC1c1cccc(Cl)c1Cl (stereo not given)	5.2µM*	-23%	-9%	-4%	?
Clc1ccccc1CN(Cc1ccccc1)C(c1cccs1)c1nnnn1C1CCCC1 (stereo not given)	?	-13%	-6%	1%	?
COc1ccc(CN2C(=NC(=O)C3CCCCC3)SC3CS(=O)(=O)CC32)cc1 (stereo not given)	?	-5%	2%	-1%	15µM*
Nc1nc(CN2CCN(c3ccccc3F)CC2)nc(Nc2ccccc2)n1	?	-8%	?	-21%	?
O=C(O)c1ccccc1-c1ccc(/C=C/c2cc(C(F)(F)F)[nH]c(=O)n2)o1	5%	.	13%	?	15%
CCN1CCN(c2ccc(S(=O)(=O)N3CCOCC3)cc2NC(=O)c2ccc(Cl)cc2Cl)CC1	13µM*	.	3%	0%	?
CCCC1CC(CCc2ccccc2)OS(=O)(=O)N1 (stereo not given)	36%	14%	9%	8%	27%
Cc1ccc(S(=O)(=O)N2[C@@H](Cc3ccccc3)CO[C@H]2CC(=O)c2ccc(F)cc2)cc1	.	.	5%	.	.
O=C(NCc1ccc2c(c1)OCO2)c1nn(-c2ccccc2)c(=O)c2ccccc12	-25%	6%	-14%	16%	0.74µM*
O=C(Nc1ccc(N2CCCC2)c(Cl)c1)c1cccnc1	?	?	-22%	50µM*	?
CC1=C[C@@H]2c3cccc4[nH]cc(c34)C[C@H]2N(C)C1	.	3%	-9%	2.2µM*	?
O=C(O)COc1ccccc1/C=N/NC(=O)CN1CCN(Cc2ccc(Cl)cc2)CC1	31%	5%	66%	9%	-20%
O=c1[nH]c(Nc2ccccc2)cc2ccccc12	?	-141%	-9%	16µM*	1%
C/C(=N\Nc1ccc(Cl)cc1)c1c(O)cc(C)oc1=O	i	.	8%	22µM*	103%

Screening data (PubChem)
